# Laboratory results: PubChem BioAssay
# Several values for one entry are separate records, joined by “and”; a condition that tells them apart may be missing. Equal values may be shown once. Activity calls are given as the source filed them. Cut-off read from the data, not from the text of the source, unless noted: active = parasite load remaining mostly below about 12% (no sharp cut-off); inactive = mostly above about 10%.
# Key:
# [1] = liver-stage malaria parasite growth inhibition, primary screen, cell-based, HepG2, luciferase luminescence, HepG2 viability (AID 624349);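 note: 100% = mean of DMSO negative control wells on the same plate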; settings: P. berghei liver stage in HepG2, luciferase luminescence, concentration not given here; parasite load remaining: stronger effect = lower value; viability: measured here: HepG2 viability without parasites
# [2] = stimulators of nuclear beta-catenin in C2C12, primary screen, imaging, WNT3A-conditioned medium, mouse C2C12, NPC library (AID 1117326; in the data active = nuclear beta-catenin stimulation mostly above about 4.2%, no sharp cut-off; inactive = mostly below about 10%); settings: stronger effect = higher value
# [3] = stimulators of insulin release from INS-1E, primary screen, cell-based, 5 mM glucose, NPC library (AID 1117329;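 active = compound raises insulin release from rat beta cells at 5 mM glucose, no numeric limit stated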); settings: rat INS-1E insulin secretion, at 10 µM, stronger effect = higher value
# [4] = growth inhibition of GSK3B-pretreated HCT116 cells – cell-based, CellTiter-Glo, 0.2 to 20 µM (AID 1117336;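 active = compounds lowering colon cancer cell viability after pretreatment blocking the GSK3B kinase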); settings: HCT116 viability after GSK3B inhibitor, at 20 µM, stronger effect = higher value
# [5] = inhibition of endothelial tube formation, primary screen, imaging, VEGF stimulated, CD31 staining, tube area, NPC library (AID 1117340;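 active = compound that reduces growth-factor-driven endothelial tube area in a mixed cell culture, no cutoff stated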); settings: VEGF-stimulated ADSC/ECFC co-culture, at 10 µM, stronger effect = higher value
# [6] = glucagon-like peptide 1 release enhancers, primary assay, NCI-H716 cell line, NPC library (AID 1117341;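 active = compound raises GLP1 secretion from the human gut endocrine cells, with no numeric limit stated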); settings: NCI-H716 cells, at 10 µM, stronger effect = higher value
# [7] = HCT116 colon cancer cell growth inhibition, primary screen, CellTiter-Glo luminescence, NPC library (AID 1117342;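 active = compounds that lower survival of HCT116 colon cancer cells in the luminescence readout, no numeric limit stated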); settings: at 20 µM (top of the series)
# [8] = CellTiter-Glo luminescent readout of SW480 viability loss, NPC library primary (AID 1117343;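 active = compounds that lower viability of the colon cancer cells in the luminescence readout, with no numeric limit stated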); settings: CellTiter-Glo luminescence; at 20 µM (top of the series)
# [9] = decreased DLD-1 cellular survival, CellTiter-Glo luminescent readout, NPC compound collection, primary HTS (AID 1117346;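 active = compounds that lower survival of DLD-1 colon cancer cells in the luminescence readout, no cutoff given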); settings: DLD-1 viability, CellTiter-Glo luminescence; at 20 µM (top of the series)
# [10] = target: 6-phosphogluconate dehydrogenase, decarboxylating (Homo sapiens) (UniProt P52209); test: 6PGD enzyme inhibitors, primary screen, biochemical, human, recombinant enzyme, NADPH absorbance (AID 1159550;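 active = at least 20% inhibition of 6-phosphogluconate dehydrogenase activity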); settings: recombinant 6PGD, NADPH absorbance 341 nm; at 10 µM; stronger effect = higher value
# [11] = differential killing of epithelial or mesenchymal cells, primary screen, imaging, PC-3E GFP, TEM4-18 mCherry, co-culture (AID 1345086;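 active = compounds killing one labelled cell type while sparing the other, by normalised counts and ratio limits, not self-fluorescent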;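 for all read-outs here: cells exposed to compound for 72 h before imaging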;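 for red/green cell ratio (normalised): normalised mesenchymal count divided by normalised epithelial count so high means epithelial killing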); settings: imaging cell counts, at 1 µM; for red/green cell ratio (normalised): actives lie on both sides
# [12] = test system: Aerobactin synthetase IucA (Klebsiella pneumoniae hvKP1); test: Biochemical IucA enzyme inhibition primary screen of the Spectrum library (AID 1346200; call rule not given here;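 note: 100% = wells without compound and 0% = wells lacking enzyme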); settings: malachite green pyrophosphate, A620, at 8 µM, stronger effect = lower value
# [13] = target: NAD(+) hydrolase SARM1 (Homo sapiens) (UniProt Q6SZW1); test: SARM1 TIR NADase inhibitors, cell lysate, NAD-Glo luminescence (AID 1508614;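 active = compound whose remaining NAD level is above about 45 nM, limit read from the data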;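 note: higher remaining NAD means stronger inhibition of SARM1 NADase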); settings: SAM-TIR HEK293T lysate NADase, at 1 µM, stronger effect = higher value
# [14] = suppressors of polyQ aggregation in yeast, 75Q-TubU reporter (AID 1593); settings: Yeast 75Q polyglutamine aggregation reporter
# [15] = inhibitors of mitochondrial cytochrome c release, biochemical, purified mitochondria (AID 1603); settings: stronger effect = lower value;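 note: mouse liver mitochondria challenged with calcium chloride; signal normalized to the plate average as 100%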
# [16] = inhibitors of polyQ protein aggregation (AID 1604); settings: polyglutamine-induced protein aggregation inhibition assay; stronger effect = higher value; tested at 2.5 µM
# [17] = sensitizers of A549 cells to miR-34 induction, primary screen, imaging, A549 dox-inducible miR-34, nuclei and caspase counts (AID 1347080;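 active = compounds whose cell count with miR-34 switched on is under 0.7 times the count with it off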); settings: A549 miR-34 inducible, Hoechst nuclei count, 48 h
# [18] = survival rescue of mitochondrial mutant cells in low glucose, primary screen, MELAS cybrids, Rieske KO mouse fibroblasts, CellTiter-Glo (AID 1508586;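 active = mean z-score across replicates of 1.96 or higher in either the MELAS or the Rieske mutant cell line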;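 note: z relative to plate mean and SD of compound and empty wells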)
# [19] = target: Mitogen-activated protein kinase 7 (Homo sapiens) (UniProt Q13164); test: ERK5 transactivation activators in reporter cells, primary screen, cell-based, HTS (AID 1508626;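 active = luciferase signal above three times the same-plate solvent-only control wells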;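 note: luciferase driven by Gal4-ERK5 fusion binding five Gal4 sites before minimal TATA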); settings: HeLa Gal4-ERK5 transactivation, 18 h, at 5 µM, stronger effect = higher value
# [20] = measured here: epithelial PC-3E GFP cell survival
# [21] = measured here: mesenchymal TEM4-18 mCherry cell survival
# [22] = measured here: relative caspase fold change +Dox/-Dox
# [23] = measured here: total cells with miR-34 induction, stronger effect = lower value
# [24] = measured here: total cells without miR-34 induction
# Sequence of NAD(+) hydrolase SARM1 (Homo sapiens) (Q6SZW1 whole entry, looked up): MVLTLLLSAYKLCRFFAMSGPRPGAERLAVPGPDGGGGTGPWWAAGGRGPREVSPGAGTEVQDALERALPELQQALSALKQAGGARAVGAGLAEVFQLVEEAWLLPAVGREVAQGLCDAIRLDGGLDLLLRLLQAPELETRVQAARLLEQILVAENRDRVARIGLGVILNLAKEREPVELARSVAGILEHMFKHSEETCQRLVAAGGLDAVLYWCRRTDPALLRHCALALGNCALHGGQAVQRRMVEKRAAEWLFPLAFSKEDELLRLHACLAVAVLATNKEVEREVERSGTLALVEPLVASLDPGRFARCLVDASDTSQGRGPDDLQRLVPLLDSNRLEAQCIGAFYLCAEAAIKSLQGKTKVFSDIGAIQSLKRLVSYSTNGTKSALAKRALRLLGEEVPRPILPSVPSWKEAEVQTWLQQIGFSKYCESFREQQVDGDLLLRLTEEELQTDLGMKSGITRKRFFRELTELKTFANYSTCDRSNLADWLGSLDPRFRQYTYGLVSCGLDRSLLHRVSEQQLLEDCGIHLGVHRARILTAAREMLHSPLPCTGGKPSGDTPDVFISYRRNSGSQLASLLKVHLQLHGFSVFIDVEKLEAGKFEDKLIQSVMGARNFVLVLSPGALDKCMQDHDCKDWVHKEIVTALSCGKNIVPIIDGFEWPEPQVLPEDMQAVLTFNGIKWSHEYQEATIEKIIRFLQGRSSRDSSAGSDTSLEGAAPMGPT
# Sequence of 6-phosphogluconate dehydrogenase, decarboxylating (Homo sapiens) (P52209 whole entry, looked up): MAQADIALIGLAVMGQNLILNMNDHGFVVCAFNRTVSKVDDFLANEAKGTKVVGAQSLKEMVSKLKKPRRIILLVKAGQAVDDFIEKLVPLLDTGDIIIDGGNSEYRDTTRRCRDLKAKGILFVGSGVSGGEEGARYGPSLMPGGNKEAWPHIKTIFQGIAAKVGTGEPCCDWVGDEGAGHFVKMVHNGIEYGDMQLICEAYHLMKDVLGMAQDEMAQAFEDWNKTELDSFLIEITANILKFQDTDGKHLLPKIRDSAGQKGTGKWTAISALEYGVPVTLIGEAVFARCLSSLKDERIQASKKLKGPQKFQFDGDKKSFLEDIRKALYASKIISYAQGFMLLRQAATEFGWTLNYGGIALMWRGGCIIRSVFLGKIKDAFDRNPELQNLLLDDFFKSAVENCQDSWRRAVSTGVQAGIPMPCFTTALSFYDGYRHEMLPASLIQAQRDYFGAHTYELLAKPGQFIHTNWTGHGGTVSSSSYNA
# Sequence of Mitogen-activated protein kinase 7 (Homo sapiens) (Q13164 whole entry, looked up, the tested form may be a part): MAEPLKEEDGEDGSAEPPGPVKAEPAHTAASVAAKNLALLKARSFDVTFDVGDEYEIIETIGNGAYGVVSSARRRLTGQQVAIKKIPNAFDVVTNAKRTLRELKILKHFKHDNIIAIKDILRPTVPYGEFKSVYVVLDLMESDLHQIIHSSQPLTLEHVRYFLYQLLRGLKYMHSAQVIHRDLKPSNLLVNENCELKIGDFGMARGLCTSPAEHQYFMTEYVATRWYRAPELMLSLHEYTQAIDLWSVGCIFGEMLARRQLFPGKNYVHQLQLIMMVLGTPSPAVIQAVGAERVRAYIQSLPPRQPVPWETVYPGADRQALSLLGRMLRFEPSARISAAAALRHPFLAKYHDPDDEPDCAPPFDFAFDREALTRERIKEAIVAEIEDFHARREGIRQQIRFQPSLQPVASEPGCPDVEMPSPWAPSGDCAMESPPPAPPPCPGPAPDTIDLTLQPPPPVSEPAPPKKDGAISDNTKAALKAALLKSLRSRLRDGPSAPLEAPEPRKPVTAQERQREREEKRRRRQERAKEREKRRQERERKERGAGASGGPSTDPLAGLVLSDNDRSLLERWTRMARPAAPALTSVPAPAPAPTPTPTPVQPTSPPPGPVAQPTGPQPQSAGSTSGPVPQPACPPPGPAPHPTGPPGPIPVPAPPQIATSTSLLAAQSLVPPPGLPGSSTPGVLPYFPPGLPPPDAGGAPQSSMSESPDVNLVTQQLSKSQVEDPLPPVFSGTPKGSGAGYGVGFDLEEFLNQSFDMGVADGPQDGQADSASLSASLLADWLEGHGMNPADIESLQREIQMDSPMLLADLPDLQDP
smiles,measurement,setting,value
CC(C)=CC1C(C(=O)OCc2cccc(Oc3ccccc3)c2)C1(C)C (stereo not drawn),parasite load remaining,[1],123% (inactive)
same,viability,[1],88.5%
same,nuclear beta-catenin stimulation,[2]; at 10 µM,1.3% (inactive)
same,nuclear beta-catenin stimulation,"[2]; stimulation, at 2 µM",2.5%
same,insulin secretion stimulation,[3],2.9% (inactive)
same,viability decrease,[4],-21.3% (inactive)
same,tube area decrease,[5],-14.2% (inactive)
same,GLP1 secretion stimulation,[6],1.7% (inactive)
same,inhibition of viability,[7],15.9% (inactive)
same,viability decrease (inhibition),[8],16.2% (inactive)
same,viability decrease (inhibition),[9],31.4% (inactive)
same,inhibition,[10],-5.61% (inactive)
same,red/green cell ratio (normalised),[11],0.95 (inactive)
same,normalised cell number,[11]; [20],1.25
same,normalised cell number,[11]; [21],1.19
same,activity remaining,[12],99.1% (inactive)
same,remaining NAD,[13],10 nM (inactive)
CCC1(CC)C(=O)C=CNC1=O,score,[14],0.96 and 1.19
same,cytochrome c release ratio,[15],1.06 and 0.67
same,inhibition of aggregation,[16],63.5% and 88.5%
same,parasite load remaining,[1],98.5% (inactive) and 80.5% (inactive)
same,viability,[1],103% and 91.2%
same,nuclear beta-catenin stimulation,[2]; at 10 µM,-0.7% (inactive)
same,nuclear beta-catenin stimulation,"[2]; stimulation, at 2 µM",-1.5%
same,insulin secretion stimulation,[3],0.8% (inactive)
same,viability decrease,[4],-18% (inactive)
same,tube area decrease,[5],-3.8% (inactive)
same,GLP1 secretion stimulation,[6],-1.4% (inactive)
same,inhibition of viability,[7],-8.6% (inactive)
same,viability decrease (inhibition),[8],4.3% (inactive)
same,viability decrease (inhibition),[9],-15.1% (inactive)
same,inhibition,[10],8.27% (inactive)
same,red/green cell ratio (normalised),[11],0.86 (inactive)
same,normalised cell number,[11]; [20],1.13
same,normalised cell number,[11]; [21],0.97
same,activity remaining,[12],115% (inactive)
same,fold change,[17]; stronger effect = lower value,0.859 (inactive)
same,fold change,[17]; [22],1.13
same,cell count,[17]; [23],8380
same,cell count,[17]; [24],9750
same,z-score,"[18]; MELAS cybrid survival, CellTiter-Glo 48 h, stronger effect = higher value",0.0321 (inactive)
same,z-score,"[18]; Rieske KO mouse fibroblast survival, CellTiter-Glo 72 h",-1.05
same,remaining NAD,[13],10 nM (inactive)
same,luciferase signal,[19],36 AU (inactive)
CCOP(=S)(OCC)Oc1cc(C)nc(C(C)C)n1,nuclear beta-catenin stimulation,[2]; at 10 µM,-0.5% (inactive)
same,nuclear beta-catenin stimulation,"[2]; stimulation, at 2 µM",0.1%
same,insulin secretion stimulation,[3],0.4% (inactive)
same,viability decrease,[4],-71.8% (inactive)
same,tube area decrease,[5],0.2% (inactive)
same,GLP1 secretion stimulation,[6],-1.4% (inactive)
same,inhibition of viability,[7],11.6% (inactive)
same,viability decrease (inhibition),[8],34% (inactive)
same,viability decrease (inhibition),[9],2.6% (inactive)
same,inhibition,[10],-22.8% (inactive)
same,red/green cell ratio (normalised),[11],1 (inactive)
same,normalised cell number,[11]; [20],1
same,normalised cell number,[11]; [21],1
same,activity remaining,[12],77.6% (inactive)
same,fold change,[17]; stronger effect = lower value,0.932 (inactive)
same,fold change,[17]; [22],1.33
same,cell count,[17]; [23],9160
same,cell count,[17]; [24],9830
same,remaining NAD,[13],10 nM (inactive)
CC(=O)Nc1cc([As](=O)(O)O)ccc1O,score,[14],0.97
same,cytochrome c release ratio,[15],1.06
same,inhibition of aggregation,[16],43.7%
same,parasite load remaining,[1],96.4% (inactive) and 52.6% (inactive)
same,viability,[1],66.8% and 91.1%
same,nuclear beta-catenin stimulation,[2]; at 10 µM,4.8% (inactive)
same,nuclear beta-catenin stimulation,"[2]; stimulation, at 2 µM",0.2%
same,insulin secretion stimulation,[3],-0.2% (inactive)
same,viability decrease,[4],-42.6% (inactive)
same,tube area decrease,[5],-21.2% (inactive)
same,GLP1 secretion stimulation,[6],-0.8% (inactive)
same,inhibition of viability,[7],-7.73% (inactive)
same,viability decrease (inhibition),[8],16.9% (inactive)
same,viability decrease (inhibition),[9],-3.7% (inactive)
same,inhibition,[10],17.7% (inactive)
same,red/green cell ratio (normalised),[11],0.8 (inactive)
same,normalised cell number,[11]; [20],1.16
same,normalised cell number,[11]; [21],0.94
same,activity remaining,[12],107% (inactive)
same,fold change,[17]; stronger effect = lower value,0.975 (inactive)
same,fold change,[17]; [22],2.55
same,cell count,[17]; [23],12000
same,cell count,[17]; [24],12300
same,remaining NAD,[13],10 nM (inactive)
same,luciferase signal,[19],52 AU (inactive)
